Source: PubChem BioAssay
IL-1B inflam inh – inhibitors of inflammasome signaling (IL-1 beta secretion); activity change, % at 57.5 µM; 360,000 tested, 4.7% active; THP-1 LPS/ATP IL-1B secretion, AlphaLISA, 16 h; hits give low values; in the data active means activity change below about -50%; inconclusive means mostly about -30% to -49%
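THP-1 cells pretreated 1 hr with compounds (up to 57.5 uM final), then stimulated with LPS (250 ng/mL final) plus ATP (1.25 mM final); secreted IL-1B measured by AlphaLISA after 16 hr, decreased signal indicating inhibition.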
DT40 TDP1 CPT – growth inhibition of DT40 Tdp1-/-;hTDP1 cells with camptothecin (screen for TDP1 inhibitors); chicken DT40 Tdp1-/-;hTDP1 cells + 20 nM CPT, ATP luminescence, 48 h; Potency, µM (titrated, usually from 46.2 µM), usual class: inhibitors; 420,000 tested, 12% active; further: nearly all actives have a fitted effect of over 55% in size
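Chicken DT40 Tdp1-/- cells stably complemented with human TDP1 were seeded at 400 cells/well in medium containing 20 nM camptothecin, exposed to pin-transferred compounds, and grown at 37 °C for at least 48 hr. Viability was read as ATP luminescence.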
ALOX12 inh – blocks human arachidonate 12S-lipoxygenase; Potency, µM (doses to about 108 µM), most hits filed as inhibitors; AID 1671190; 580,000 tested, 1.1% active; purified 12hLO, xylenol orange hydroperoxide absorbance
Target sequence (P18054 whole entry, looked up): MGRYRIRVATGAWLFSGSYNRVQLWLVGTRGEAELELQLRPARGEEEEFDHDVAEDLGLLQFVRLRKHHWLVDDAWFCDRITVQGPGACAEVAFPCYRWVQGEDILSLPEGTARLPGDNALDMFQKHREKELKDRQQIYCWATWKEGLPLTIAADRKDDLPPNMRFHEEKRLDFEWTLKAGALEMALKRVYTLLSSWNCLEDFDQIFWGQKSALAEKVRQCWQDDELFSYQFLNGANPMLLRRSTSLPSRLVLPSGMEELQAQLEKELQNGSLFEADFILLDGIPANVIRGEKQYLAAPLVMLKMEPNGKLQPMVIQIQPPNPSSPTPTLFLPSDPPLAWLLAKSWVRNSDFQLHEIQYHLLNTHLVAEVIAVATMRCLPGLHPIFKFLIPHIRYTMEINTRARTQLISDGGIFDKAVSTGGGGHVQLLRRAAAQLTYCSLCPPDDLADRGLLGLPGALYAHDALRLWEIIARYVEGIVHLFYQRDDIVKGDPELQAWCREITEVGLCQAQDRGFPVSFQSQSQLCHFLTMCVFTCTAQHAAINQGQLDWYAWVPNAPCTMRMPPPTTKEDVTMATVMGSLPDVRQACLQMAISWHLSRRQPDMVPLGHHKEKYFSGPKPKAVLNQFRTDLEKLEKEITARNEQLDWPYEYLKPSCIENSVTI
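Purified human 12hLO at 150 nM in 25 mM Hepes, 0.01% Triton X-100, pH 7.0, preincubated 15 min at room temperature with compound. Reaction started with 40 uM arachidonic acid, 30 min at room temperature. Hydroperoxide measured by Fe-xylenol orange, 573/405 nm absorbance ratio.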
HT1080 IDH1KD tx – HT-1080 IDH1 knockdown cell toxicity (counter line); AID 686971; 360,000 tested, 2% active; Potency, µM (titrated, usually from 46.1 µM), usual class: cytotoxic; HT-1080 IDH1 knockdown viability, ATP luminescence, 48 h
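In this qHTS, HT-1080 cells depleted of IDH1 are exposed for 48 h at 37 °C to compound titrations. Toxicity is scored from CellTiter-Glo luminescence, with DMSO as full viability and medium alone as none.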
DT40 TDP1 no CPT – qHTS for Inhibitors of human tyrosyl-DNA phosphodiesterase 1 (TDP1): qHTS in cells in absence of CPT; DT40 Tdp1-/- hTDP1 cells, no CPT, ATP luminescence, 48 h; Potency, µM (doses to about 46.2 µM), most hits filed as inhibitors; 420,000 tested, 15% active; further: nearly all actives have a fitted effect of over 55% in size
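Compound effects on proliferation are scored in DT40 Tdp1-/-;hTDP1 cells in the absence of CPT. ATP levels (CellTiter-Glo luminescence) are recorded after a ≥48 hr, 37 °C incubation.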
HT1080NT lethal – kills 2HG-producing HT-1080-NT fibrosarcoma cells | Potency, µM (titrated, usually from 46.1 µM), actives largely listed as cytotoxic | 360,000 tested, 1.6% active | AID 686970 | HT-1080-NT fibrosarcoma viability, CellTiter-Glo ATP luminescence, 48 h;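 further: NT is the 2HG producing partner of a matched IDH1 knockdown line; nearly all actives have a fitted effect of over 55% in size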
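A 48-hour cytotoxicity screen used HT-1080-NT cells plated 2 hours before compound delivery. ATP-based CellTiter-Glo luminescence measured viability, normalized to DMSO and no-cell controls.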
Hits are given with their value; - = inactive; ? = inconclusive; . = not tested or not shown. This is one part of a sample in which hits are shown more often than they occur. Unless noted, the call rests on the fitted dose curve; in most records, active means well fitted curve in the direction sought with a large enough effect; inconclusive means small, poorly fitted or top-dose-only effect, or another doubt; inactive means no such curve, though single readings can be large; an effect the other way counts as inactive or inconclusive.

SMILES | IL-1B inflam inh | DT40 TDP1 CPT | ALOX12 inh | HT1080 IDH1KD tx | DT40 TDP1 no CPT | HT1080NT lethal
COc1ccc(NC(=O)N2CCN(c3nc4ccccc4n3Cc3ccccc3)CC2)c(OC)c1 | . | . | - | . | . | .
O=C1COc2cc(S(=O)(=O)CCC(=O)N3CCN(c4ccccc4)CC3)c(Cl)cc2N1 | . | . | - | . | . | .
CCN(C(=O)CN1C(=O)S/C(=C\c2cccc(Cl)c2)C1=O)C1CCS(=O)(=O)C1 (configuration not stated) | - | - | - | - | - | -
CCN(Cc1ccccc1)C(=O)c1oc2ccc(S(=O)(=O)N3CCOCC3)cc2c1C | -53 | ? | - | - | - | -
COc1ccc(N2C(=O)C(C)(C)C2c2c(O)ccc3ccccc23)cc1 (configuration not stated) | - | 21µM | ? | - | 16µM | -
O=C(COc1ccccc1/C=C\c1[nH]c(=O)[nH]c(=O)c1[N+](=O)[O-])Nc1ccccc1 | - | - | ? | - | - | -
CC(C)(C)NCC(O)COc1ccccc1C1CCCC1 (configuration not stated) | - | ? | - | ? | 15µM | ?
CCOc1ccccc1NC(=O)CSc1ccc2nc(-c3ccccc3)cn2n1 | . | ? | ? | . | 21µM | .
O=C(c1sc2cccc(F)c2c1Cl)N1CCC2(CC1)OCCO2 | . | . | - | . | . | .
Cc1cccc(NC(=O)CSc2nc3ccccc3nc2N2CCC(C)CC2)c1 | . | 21µM | - | . | 21µM | .
CCCCc1c(-c2ccccc2OC)ncn1CCc1cccc(OC)c1 | -69 | 15µM | ? | 16µM | 18µM | 18µM
c1ccc(COc2ncnc3c2ncn3CCCNC2CCN(Cc3ccccc3)CC2)cc1 | ? | 7.3µM | - | 18µM | 4.1µM | 23µM
O=c1[nH]c2ccccc2nc1-c1ccccc1 | - | - | - | - | - | -
OCC[C@@H]1C[C@@H](O)[C@H](O)[C@]2(CCc3ccccc3CO2)O1 | - | - | - | - | - | -
C/C(=N\Nc1nc(C)cc(-c2ccccc2)n1)c1cccc(N)c1 | - | ? | - | - | 21µM | -
O=C(Nc1ccc(N2CCOCC2)c(Cl)c1)C1CCCCC1 | - | 21µM | - | - | 16µM | -
CCN(CC)c1ccc(NC(=O)C2CCCN(S(=O)(=O)c3cccnc3)C2)c(C)c1 (configuration not stated) | - | 15µM | - | - | 10µM | -
Cc1ccc(NC(=O)COC(=O)c2ccc(-n3nc(C)cc3C)cc2)c(F)c1 | - | - | - | - | - | -
CCOc1ccccc1NC(=S)Nc1ncccc1C | - | ? | 11µM | ? | 29µM | ?
Cc1cccc(C)c1NC(=O)C(Sc1ccccc1)c1ccccc1 (configuration not stated) | . | . | - | . | . | .
CC(C)(C)c1ccc(N2C(=O)CSC2c2cccnc2)cc1 (configuration not stated) | - | ? | - | - | 8.2µM | -
O=S(=O)(NCCc1csc(-c2cccnc2)n1)c1ccc(F)cc1 | - | - | - | - | - | -
COc1cc(OC)cc(C2=Cc3ccccc3C(CC(=O)c3ccco3)N2c2ccc(-c3cccnc3)cc2)c1 (configuration not stated) | - | ? | - | - | 18.4µM | -
O=C(/C=C\c1ccc(-c2cccc([N+](=O)[O-])c2)o1)N1CCOCC1 | - | ? | - | - | 23µM | -
CCOc1ccc(C(=O)NC2CCN(c3cc(-c4ccc(Cl)cc4)[nH]n3)C2)cc1 (configuration not stated) | . | . | - | . | . | .
SMILES | IL-1B inflam inh | DT40 TDP1 CPT | ALOX12 inh | HT1080 IDH1KD tx | DT40 TDP1 no CPT | HT1080NT lethal
O=C(O)c1ccc(COc2ccc(Cl)cc2)cc1 | . | . | - | . | . | .
CCCC(=O)O | . | - | . | . | - | .
CCc1ccc(S(=O)(=O)c2nnn3c2nc(NCCC(C)C)c2cc(Cl)ccc23)cc1 | . | ? | - | . | 20.6µM | .
O=C(NC(=S)Nc1ccc(NC(=O)c2cccs2)cc1)c1cc2ccccc2o1 | - | 13µM | - | 18µM | ? | 21µM
CCOC(=O)c1cc(C(=O)NC(C)c2ccccc2)c(C)[nH]c1=O (configuration not stated) | - | - | - | - | - | -
Cc1ccc(NC(=O)C2CCCN2S(=O)(=O)c2cccc3nsnc23)c(Br)c1 (configuration not stated) | . | ? | - | . | 21µM | .
O=C(COc1ccccc1[N+](=O)[O-])N/N=C/c1ccc(O)c([N+](=O)[O-])c1 | - | ? | - | - | - | -
CC1(C(=O)Nc2cccc3ccccc23)CCN1C(=O)C1(c2ccccc2)CCCC1 (configuration not stated) | - | ? | - | - | 18µM | -
Cc1ccc(COc2ccccc2C(=S)N2CCCC2)cc1 | - | ? | - | - | 20.6µM | -
O=C1OC(C(=O)Nc2cc(C(F)(F)F)ccc2Cl)Cc2ccccc21 (configuration not stated) | . | - | - | . | - | .
O=c1c2c([N+](=O)[O-])cc([N+](=O)[O-])cc2nc2ccccn12 | - | ? | ? | - | ? | -
Cc1ccccc1N1CCN(Cc2ccc(Br)o2)CC1 | - | ? | ? | - | - | -
O=C(NC(NC1CCS(=O)(=O)C1)C(=O)c1cccs1)c1ccccc1 (configuration not stated) | - | - | - | - | - | -
Cc1cc(NC(=O)c2cnn3c(C(F)F)cc(C4CC4)nc23)no1 | - | ? | - | - | 12µM | -
O=[N+]([O-])c1cccc(-c2ccc(C(=S)N3CCN(c4ccc(F)cc4)CC3)o2)c1 | - | - | - | - | - | -
COC(=O)c1c(NC(=O)Cc2ccccc2)sc2c1C(C(=O)OC)CC2 (configuration not stated) | - | ? | - | - | ? | -
CCS(=O)(=O)c1ncc(Cl)c(C(=O)Nc2ccc(C)cc2)n1 | -98.8 | 1.64µM | - | 14.6µM | 1.84µM | 18.4µM
CCOc1ccc(NC(=O)c2nsc(Cl)c2Cl)cc1 | - | - | - | - | - | -
O=C1CC[C@@H](S(=O)(=O)c2ccccc2)[C@H](c2ccccc2)N1Cc1ccccc1 | . | . | - | . | . | .
Cc1[nH]n(-c2ncc(-c3ccc(Cl)cc3)s2)c(=O)c1C(c1ccc(Cl)cc1)C(C#N)C#N (configuration not stated) | ? | - | . | ? | ? | ?
COC(=O)c1c(NC(=O)C2COc3ccccc3O2)sc2c1CCN(C(=O)OC)C2 (configuration not stated) | ? | 16µM | - | - | 21µM | -
OC1CN(Cc2ccc(-c3cnc4c(OCc5ccccc5)nccn34)cc2)C1 | . | . | - | . | . | .
